The text below walks through data of paper PMC5540273 (PLoS ONE, 2017).

The subject of experiment [1] is FGFR1. Conditions: concentration: 1 μM, replicates: in singlicate; n = 1.
Experiment [2] concerns FGFR2. The following applies: concentration: 1 μM, replicates: in singlicate; n = 1.
Experiment [3] deals with FGFR3. Conditions: concentration: 1 μM, replicates: in singlicate; n = 1.
Experiment [4] concerns FGFR4. Conditions: concentration: 1 μM, replicates: in singlicate; n = 1.
Experiment [5] has as its system FGR. Conditions: concentration: 1 μM, replicates: in singlicate; n = 1.
The test system of experiment [6] is FLT1. The following applies: concentration: 1 μM, replicates: in singlicate; n = 1.
Experiment [7] relates to FLT3-autoinhibited. The following applies: concentration: 1 μM, replicates: in singlicate; n = 1.
Experiment [8] deals with FLT3. Conditions: concentration: 1 μM, replicates: in singlicate; n = 1.
The subject of experiment [9] is FLT4. Conditions: concentration: 1 μM, replicates: in singlicate; n = 1.
The test system of experiment [10] is FRK. The following applies: concentration: 1 μM, replicates: in singlicate; n = 1.
Experiment [11] concerns FYN. Conditions: concentration: 1 μM, replicates: in singlicate; n = 1.
For experiment [12], the system named is GAK. The following applies: concentration: 1 μM, replicates: in singlicate; n = 1.
For experiment [13], the system named is T1, GCN2(Kin.Dom.2,S808G).
T1 construct: gene EIF2AK4
Conditions: concentration: 1 μM, replicates: in singlicate; n = 1.

Experiment [14] relates to GRK1. The following applies: concentration: 1 μM, replicates: in singlicate; n = 1.
Experiment [15] deals with T2, GRK2.
T2 construct: gene ADRBK1
The following applies: concentration: 1 μM, replicates: in singlicate; n = 1.

Experiment [16] has as its system T3, GRK3.
T3 construct: gene ADRBK2
Conditions: concentration: 1 μM, replicates: in singlicate; n = 1.

The test system of experiment [17] is GRK4. Conditions: concentration: 1 μM, replicates: in singlicate; n = 1.
The test system of experiment [18] is GRK7. The following applies: concentration: 1 μM, replicates: in singlicate; n = 1.
Experiment [19] concerns GSK3A. Conditions: concentration: 1 μM, replicates: in singlicate; n = 1.
For experiment [20], the system named is GSK3B. The following applies: n = 1.
Where [21] appears, read: concentration: 1 μM, replicates: in singlicate.

Where two headings read alike, the source gives them in different places.
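Also: KINOMEscan kinase panel screen.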

In the case of `Cc1nn2c(=O)cc(N3CCO[C@H](C)C3)nc2n1Cc1cccc(Cl)c1Cl` [GSK2373693], the “%Inh” value in experiment [1] is given as 6%; in experiment [2] it was 12%; in experiment [3], 12%; in [4] it was 63%; in [5], 6%; in experiment [6], 33%. Besides, the “%Inh” value in experiment [7] is listed as 13%; in [8], 0%; in [9] it was 18%; in experiment [10] it was 5%; in experiment [11] it was 7%; in experiment [12] it was 8%. For the same molecule, the “%Inh” value is listed as 0% in experiment [13]; 11% in [14]; 0% in [15]; 17% in [16]; 3% in [17]; 0% in [18]. The “%Inh” value in experiment [19] worked out at 0%; in experiment [20] (setting [21]), 69%.
`CCn1cnc2c(NCc3ccccc3)ncnc21` [SKF-96418]: the “%Inh” value in [1], in [2], in experiment [3], in experiment [4], in [5] and in experiment [6] was 0% each time. Further, the “%Inh” value in [7], in experiment [8], in experiment [9], in [10], in [11] and in experiment [12] was 0% in each case. Besides, the “%Inh” value in experiment [13] is recorded as 0%; in experiment [14] it was 39%; in experiment [15], 0%; in [16] it was 0%; in experiment [17], 6%; in experiment [18], 0%. For the same molecule, the “%Inh” value in experiment [19] was determined as 0%; in experiment [20] (setting [21]), 35%.
Take `CCNC(=O)/C=C/c1n[nH]c2cc(Sc3ccccc3C(=O)NC)ccc12`: the “%Inh” value was 79% in [1]; 74% in experiment [2]; 68% in experiment [3]; 14% in experiment [4]; 71% in experiment [5]; 99.9% in experiment [6]. Also, the “%Inh” value is 26% in [7]; 31% in experiment [8]; 99.5% in [9]; 31% in experiment [10]; 0% in experiment [11]; 13% in [12]. Also, the “%Inh” value amounted to 6% in [13]; 14% in experiment [14]; 25% in experiment [15]; 20% in experiment [16]; 0% in experiment [17]; 0% in experiment [18]. In addition, the “%Inh” value was determined as 18% in [19] and 29% in [20] (setting [21]).
Consider `COc1cc(Nc2nccc(N3CCC(NS(=O)(=O)c4ccc(NC(C)=O)cc4)CC3)n2)cc(OC)c1OC` [GSK1379825], for which the “%Inh” value amounted to 17% in [1]; 71% in experiment [2]; 59% in [3]; 69% in [4]; 50% in experiment [5]; 53% in [6]. The “%Inh” value in [7] stood at 73%; in [8], 92%; in experiment [9] it was 71%; in experiment [10] it was 35%; in [11] it was 67%; in [12], 44%. The “%Inh” value in experiment [13] worked out at 0%; in experiment [14], 0%; in [15], 62%; in experiment [16], 44%; in [17] it was 0%; in experiment [18], 0%. Further, the “%Inh” value in [19] came out at 0%; in [20] (setting [21]), 10%.
`O=C(Nc1n[nH]c2nc(-c3ccccc3O)ccc12)C1CC1` [SB-711880]: the “%Inh” value worked out at 31% in experiment [1]; 0% in experiment [2]; 0% in experiment [3]; 3% in experiment [4]; 0% in experiment [5]; 3% in [6]. The “%Inh” value in [7] is 0%; in experiment [8], 28%; in [9], 0%; in experiment [10], 0%; in experiment [11], 0%; in [12] it was 0%. For the same molecule, the “%Inh” value worked out at 26% in [13]; 49% in experiment [14]; 0% in experiment [15]; 0% in experiment [16]; 28% in experiment [17]; 12% in [18]. In addition, the “%Inh” value in [19] amounted to 87%; in experiment [20] (1 µM), 53%.
